From PubChem BioAssay (EPA / NIEHS) come the findings set out here.

Inconclusive results are not listed. Activity calls are given as the source filed them. The calls were made as follows: active = hit-call score of the fitted dose curve at least 0.9, where 1 is the maximum; inconclusive = response in the unintended direction; inactive = score below 0.9.

Chain of human Vitamin D Receptor (VDR), VDR (gene 7421) (P11473 whole entry, looked up): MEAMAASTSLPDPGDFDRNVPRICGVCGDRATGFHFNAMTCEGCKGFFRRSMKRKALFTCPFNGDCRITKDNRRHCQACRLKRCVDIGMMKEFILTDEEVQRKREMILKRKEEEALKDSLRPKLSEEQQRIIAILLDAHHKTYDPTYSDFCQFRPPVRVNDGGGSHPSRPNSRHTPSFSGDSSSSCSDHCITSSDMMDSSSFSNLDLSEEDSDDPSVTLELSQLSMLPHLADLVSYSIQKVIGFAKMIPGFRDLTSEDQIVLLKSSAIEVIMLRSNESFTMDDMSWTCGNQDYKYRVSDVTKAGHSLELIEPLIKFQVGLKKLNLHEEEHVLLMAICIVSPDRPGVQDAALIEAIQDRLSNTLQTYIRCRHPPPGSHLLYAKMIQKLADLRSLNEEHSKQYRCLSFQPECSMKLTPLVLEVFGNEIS

This assay addresses human Vitamin D Receptor (VDR), VDR (gene 7421) (UniProt P11473). The experiment in a line: ATG_VDR_TRANS: Attagene TRANS-FACTORIAL HepG2 Assay for human Vitamin D Receptor (VDR) (AID 2283022). As for the experimental part:
ATG_TRANS is a cell-based, multiplexed-readout assay that uses HepG2, a human liver cell line, with measurements taken at 24 hours after chemical dosing in a 24-well plate.ATG_VDR_TRANS is one of 30 assay component(s) measured or calculated from the ATG_TRANS assay. It is designed to make measurements of mRNA induction, a form of inducible reporter, as detected with fluorescence intensity signals by Reverse transcription polymerase chain reaction (RT-PCR) and Capillary electrophoresis technology.Data from the assay component ATG_VDR_TRANS was analyzed into 1 assay endpoint. This assay endpoint, ATG_VDR_TRANS, was analyzed in the positive analysis fitting direction relative to DMSO as the negative control and baseline of activity. Using a type of inducible reporter, measures of mRNA for gain-of-signal activity can be used to understand the reporter gene at the transcription factor-level as they relate to the gene VDR. Furthermore, this assay endpoint can be referred to as a primary readout, because this assay has produced multiple assay endpoints where this one serves a reporter gene function. To generalize the intended target to other relatable targets, this assay endpoint is annotated to the nuclear receptor intended target family, where the subfamily is non-steroidal.
Human liver HepG2 cells are transiently transfected with multiple reporter transcription units (MRTUs) in 6-well plates using FuGene 6 reagent (Roche; 3 ml FuGene/1 mg DNA). The MRTU constructs are regulated by a cis-regulating element (promoter). […] A major difference between the CIS and TRANS system is that in CIS activities of endogenous TFs are measured, whereas the TRANS assay evaluates changes in activities of exogenous, chimeric NR-Gal4 proteins. […] At the end of 24 hour incubation, total RNA was isolated using TriZol reagent (Invitrogen). The isolated RNA is then reverse-transcribed using oligo(dT) primer and Mo-MLV reverse transcriptase (Invitrogen) with DNAse I (Ambion) treatment for 30 min. The one-tenth of the produced cDNA was amplified by PCR using Taq DNA polymerase (Invitrogen) and two reporter sequence-specific primers. The PCR products were fluorescently labeled by primer extension with 6-arboxyfluorescein (6-FAM) 5'-labeled reporter sequence-specific primer (2 min at 95 C, 20 s at 68 C and 10 min at 72 C) and these products were digested with 5U of HpaI (New England Biolabs) for 2h at 37 C. The fragments were purified using Qiaquick PCR columns (Qiagen), analyzed on an ABI 3130xL genetic analyzer (Applied Biosystems) with peak positions identified by using a set of X-rhodamine (ROX)-labeled MapMarker1000 molecular weight standards (BioVentures). The raw capillary electrophoresis data was processed using Attagraph software (Attagene).
For `CSC(=O)c1c(C(F)F)nc(C(F)(F)F)c(C(=O)SC)c1CC(C)C`, the call was inactive. In the case of `CC1(C)CON(Cc2ccccc2Cl)C1=O` it was “inactive”; in that of `CCN(CC)c1nc(C)cc(OP(=S)(OC)OC)n1`, “inactive”. `COC(=O)N(C(=O)N1CO[C@@]2(C(=O)OC)Cc3cc(Cl)ccc3C2=N1)c1ccc(OC(F)(F)F)cc1`: the molecule was called inactive. Take `CCC(C)n1c(=O)[nH]c(C)c(Br)c1=O` (stereo not given): the molecule was called inactive.

As for `CC(C)Nc1nc(Cl)nc(NC(C)C)n1`, the molecule was classed as inactive. For `CCOc1cc(C(C)(C)C)ccc1C1COC(c2c(F)cccc2F)=N1` (stereo not given) the value was “inactive”; for `Clc1nc(Cl)nc(Nc2ccccc2Cl)n1`, “inactive”; for `CC(C)N1C(=O)c2ccccc2NS1(=O)=O`, “inactive”. Consider `OC(c1ccc(Cl)cc1)(c1ccc(Cl)cc1)C(Cl)(Cl)Cl`, for which the call was inactive. For `COC(=O)c1c(C(F)F)nc(C(F)(F)F)c(C2=NCCS2)c1CC(C)C` the value was “inactive”; for `CC1(C)CCC(=Cc2ccc(Cl)cc2)C1(O)Cn1cncn1` (stereo not given), “inactive”.

With `COCC(C)N(C(=O)CCl)c1c(C)csc1C` (stereo not given), the molecule was called inactive. For `CC1(C)C(C(=O)OC(C#N)c2cccc(Oc3ccccc3)c2)C1(C)C` (stereo not given) the value was “inactive”; for `CS(=O)(=O)c1cc(C(F)(F)F)ccc1C(=O)c1cnoc1C1CC1`, “inactive”; for `COP(=S)(OC)Oc1ccc([N+](=O)[O-])c(C)c1`, “inactive”. In the case of `CCOc1nc(F)cc2nc(S(=O)(=O)Nc3c(Cl)cccc3Cl)nn12` it was “inactive”; in that of `CNC(=O)N(C)c1nnc(C(C)(C)C)s1`, “inactive”. For `COC(=O)NC(=S)Nc1ccccc1NC(=S)NC(=O)OC` the value was “inactive”; for `CCOc1nc(C(Cl)(Cl)Cl)ns1`, “inactive”. As for `CNC(=O)Oc1cccc2ccccc12`, the molecule was classed as inactive.

`Cn1c(-c2ccccc2)cc(-c2ccccc2)[n+]1C`: the outcome was inactive. For the molecule `COCc1cnc(C2=NC(C)(C(C)C)C(=O)N2)c(C(=O)O)c1` (stereo not given), the molecule was classed as inactive. For `CN/C(=N\[N+](=O)[O-])NCc1cnc(Cl)s1` the value was “inactive”.

Consider `CCOP(=S)(OCC)Oc1nc(Cl)n(C(C)C)n1`, for which the result was inactive.
